In the OligoGym collection:

Target: POLH
Assay: pooled miR-30 sensor sort-seq; sequence = guide strand
Settings: shRNA
Further: reference of the scale not given here.

Point of comparison: TATCAATCTGAAGAGAATCGAG, sensor-assay potency score (higher = more potent) -0.521. Against it:
- TTTAGAGGATTCTTCTAGCTTC — higher, 0.456
- TTACAGTTCTTGATGACAGTAA — higher, 0.425
- TAGAAGCAGACTTTTCTGCTTA — higher, 0.259
- TACACGAATGCTCACAACCAGC — lower, -1.33
- TAGCTTTTGTAGTCTCTCTTGT — higher, -0.253
- TTGTACTGTACAACTGCACAAG — lower, -0.852

Target: POLN
Assay: as above
Settings: shRNA

Point of comparison: TTTACTAACACCACAATTCCTC, sensor-assay potency score (higher = more potent) -0.28. Against it:
- TTTGTTTACTTGTTTTCTCTGA — higher, -0.00359
- TGACTTGATCTTGTGAACCTGC — higher, 0.614
- TTATAAGAAACCGTTCTCCTGC — higher, 0.596
- TAATGGATGAAGGTCTCGCAGA — lower, -0.869
- TTTTTGGTCAGCAGACAGCTGA — lower, -1.02
- TTGATCTTGTGAACCTGCCTGT — higher, 0.754
- TTGCTCGTTATAAGAAACCGTT — lower, -0.677
- TTCATTATTTATATTCTCCATT — lower, -0.758
- TCTATTTGAATGTAGATGCATG — lower, -0.558
- TTGCCATAAACCATAATCCTTC — lower, -1.02

Target: POLR2B
Assay: as above
Settings: shRNA

Point of comparison: AAGATTGCAAACATGAACCTGA, sensor-assay potency score (higher = more potent) 0.822. Against it:
- TAGGAACTGATTACAATCCAGC — lower, -0.664
- TATCAAACCATCATCATCCAGC — lower, -0.225
- TAAAAGATTAGAAATCTTCTGC — lower, 0.528
- TATTATGCAACTGTCTTGGTTT — lower, -0.109
- TTCTAAAATATCTCTGTCGGAC — lower, -0.797
- TTTTCTCTTTAGTAACACCAGG — lower, -1.3
- TTCTTTTTGTAAAACTTCCTTT — lower, -0.613
- TTTCTCTTTAGTAACACCAGGC — lower, -0.352
- TTTTACAAAATTTATATCCTTC — lower, 0.417
- TATATGTGGAACAATAAGCTAC — lower, -0.462
- TAGTGCAACATTCTGTTCTTGG — lower, 0.768

Target: POLR3B
Assay: as above
Settings: shRNA

Point of comparison: TAGCTCATCACAGCAACTGTTG, sensor-assay potency score (higher = more potent) -0.674. Against it:
- TTGGTGTATCGTTTCAACGTAC — higher, -0.297
- TTTATTAATTGTGTGTTCGTAC — higher, 0.467
- TATATGAGTCTGTTGCTCCTTT — higher, 0.252
- TTTCCTTGTAGCAGCATCCAAC — lower, -0.877
- TTAAGTACCACATAGGGTCAGC — lower, -0.683
- TATCCTTTAGGTCACATCCATC — lower, -1.12
- TTACATTGAAGCTTTCTTCAAC — higher, 0.0741
- TAAATTTTTTGAACAAGTCTTC — higher, -0.054
- TAACAATGAAGTAGCCACCTGG — higher, -0.287
